± gives the standard deviation.
How the values were obtained:
Settings in all cases: modulator concentration 10 µM
[1] = tested on: RAW-Dual (murine macrophage reporter line); assay: NF-kB reporter (SEAP) activity fold change vs agonist alone; higher = enhanced NF-kB activity
How it was run: (§1)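 In 384-well plates holding 50 000 RAW-Dual murine macrophage reporter cells per well, compound at 10 μM final was pre-incubated for 1 hour at 37 °C, after which a PRR agonist was added overnight. Supernatant SEAP read with QUANTI-Blue at 620 nm absorbance reported NF-κB, and Lucia luciferase read with QUANTI-Luc luminescence reported IRF. Fold change values come from dividing each reporter signal by the mean of agonist-only control wells on the same plate, averaged over replicate plates with propagated errors.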

[2] = tested on: RAW-Dual (murine macrophage reporter line); assay: IRF reporter (Lucia luciferase) activity fold change vs agonist alone; higher = enhanced IRF activity
How it was run: as §1

[3] = tested on: RAW-Dual (murine macrophage reporter line); assay: viability score (confluency relative to resting cells, overnight) (fraction); higher = more viable, active = viable (0.7 or more)
How it was run: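 RAW-Dual macrophages in 384-well plates were treated overnight with compound at 10 μM final. IncuCyte imaging recorded confluency, and IncuCyte software built two confluency masks across every imaged well. The viability score expresses confluency relative to resting cells and was judged against a cutoff, which a compound met only if both masks exceeded 70% of resting cells.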

[4] = agonist: CpG ODN 1826 0.5 ug/mL

Structure (SMILES) | NF-kB reporter [1, 4] | NF-kB reporter ([1]; agonist: LPS 0.1 ug/mL) | NF-kB reporter ([1]; agonist: MPLA […]) | IRF reporter ([2]; agonist: 3'3'-cGAMP 10 ug/mL) | IRF reporter ([2]; agonist: LPS 0.1 ug/mL) | IRF reporter ([2]; agonist: MPLA […]) | viability score [3]
O=C(Cc1ccc(F)cc1F)N1CCC(n2c(=O)[nH]c3ccccc3c2=O)CC1 | 1.01 ± 0.06 | 1.15 ± 0.088 | 0.997 ± 0.026 | 0.878 ± 0.033 | 1.07 ± 0.061 | 1.03 ± 0.12 | 1 (active)
C=CCn1c(=N)n(CC(O)c2ccco2)c2ccccc21.Cl (centres undefined) | 1.15 ± 0.13 | 0.961 ± 0.1 | 1.21 ± 0.056 | 1.07 ± 0.17 | 1.03 ± 0.043 | 0.936 ± 0.061 | 1 (active)
Cl.Nc1c2c(nc3ccccc13)CCCC2 | 0.172 ± 0.048 | 0.751 ± 0.041 | 0.918 ± 0.06 | 0.616 ± 0.024 | 0.806 ± 0.25 | 0.837 ± 0.12 | 0.995 (active)
Nc1ccn([C@@H]2O[C@H](CO)[C@@H](O)C2(F)F)c(=O)n1 | 1.8 ± 0.25 | 1.07 ± 0.28 | 1.21 ± 0.11 | 1.59 ± 0.088 | 1.61 ± 0.35 | 1.33 ± 0.31 | 0.241 (inactive)
Cl.Cl.Fc1ccc(C(c2ccc(F)cc2)N2CCN(C/C=C/c3ccccc3)CC2)cc1 | 1.06 ± 0.087 | 0.97 ± 0.1 | 1.42 ± 0.3 | 1.06 ± 0.068 | 1.11 ± 0.082 | 1.26 ± 0.14 | 0.999 (active)
CN1CCN(C2=NC(=O)C(=Cc3ccc(Cl)cc3Cl)S2)CC1 | 0.833 ± 0.076 | 0.86 ± 0.068 | 1.15 ± 0.099 | 0.956 ± 0.051 | 1.42 ± 0.099 | 1.59 ± 0.18 | 0.999 (active)
COc1cc(Nc2ncc3c(n2)-c2ccc(Cl)cc2C(c2c(F)cccc2OC)=NC3)ccc1C(=O)O | 0.416 ± 0.036 | 0.72 ± 0.038 | 0.775 ± 0.081 | 0.974 ± 0.045 | 1.06 ± 0.062 | 1.06 ± 0.15 | 0.92 (active)
CN1CCC(OC(c2ccccc2)c2ccccc2)CC1.Cl | 0.827 ± 0.31 | 1.17 ± 0.061 | 1.22 ± 0.087 | 0.638 ± 0.025 | 0.967 ± 0.19 | 1.08 ± 0.1 | 0.992 (active)
Cn1cnc2cc(NCc3nc4ccccc4n3C)ccc21 | 0.818 ± 0.065 | 1.03 ± 0.078 | 1.01 ± 0.039 | 0.955 ± 0.17 | 1.03 ± 0.15 | 1.03 ± 0.24 | 1 (active)
Cc1c(Cl)cccc1Nc1ccccc1C(=O)O | 1.16 ± 0.17 | 1.14 ± 0.3 | 0.887 ± 0.052 | 0.938 ± 0.043 | 1.34 ± 0.26 | 1.13 ± 0.28 | 1 (active)
CCC(C(=O)N1CCN(CCn2ccnc2-c2ccccc2)CC1)c1ccccc1 (centres undefined) | 0.982 ± 0.17 | 0.999 ± 0.14 | 1.24 ± 0.076 | 1 ± 0.13 | 1.04 ± 0.24 | 0.956 ± 0.4 | 0.984 (active)
O=C(CCCn1c(=O)[nH]c2ccc(Br)cc2c1=O)NCC1CCCO1 (centres undefined) | 0.965 ± 0.081 | 1.05 ± 0.099 | 0.931 ± 0.043 | 0.957 ± 0.057 | 1.04 ± 0.063 | 0.94 ± 0.25 | 1.02 (active)
COc1ccccc1OCCNCC(O)COc1cccc2[nH]c3ccccc3c12 (centres undefined) | 0.0926 ± 0.0072 | 0.894 ± 0.057 | 0.892 ± 0.084 | 1.26 ± 0.086 | 1.53 ± 0.11 | 1.53 ± 0.16 | 0.957 (active)
CCC(=O)Nc1ccc(NC(=O)c2ccco2)c(OC)c1 | 0.828 ± 0.065 | 0.831 ± 0.11 | 1.08 ± 0.12 | 0.934 ± 0.044 | 1.32 ± 0.11 | 1.42 ± 0.18 | 1.01 (active)
COCCNC(=O)C=Cc1ccccc1 | 1.12 ± 0.12 | 0.936 ± 0.085 | 1.05 ± 0.072 | 1.02 ± 0.15 | 0.98 ± 0.055 | 1.03 ± 0.074 | 0.991 (active)
CCC(Oc1ccccc1)C(=O)Nc1cc([N+](=O)[O-])ccc1C (centres undefined) | 0.91 ± 0.059 | 0.865 ± 0.073 | 0.987 ± 0.036 | 0.902 ± 0.042 | 0.997 ± 0.11 | 0.973 ± 0.14 | 1 (active)
O=[N+]([O-])c1ccc(CSc2nc3cccnc3[nH]2)cc1 | 1.17 ± 0.19 | 0.949 ± 0.12 | 0.905 ± 0.077 | 0.935 ± 0.028 | 1.16 ± 0.12 | 1.22 ± 0.2 | 1.01 (active)
CCOc1cccc2sc(N(CCCN(C)C)C(=O)c3ccc(Cl)s3)nc12.Cl | 0.938 ± 0.042 | 1.06 ± 0.19 | 0.898 ± 0.12 | 0.747 ± 0.093 | 0.989 ± 0.26 | 0.954 ± 0.38 | 0.917 (active)
Cc1ccc(S(=O)(=O)n2c(C)nc3ccccc32)cc1 | 1.13 ± 0.22 | 1 ± 0.18 | 0.897 ± 0.089 | 0.969 ± 0.025 | 1.2 ± 0.13 | 1.27 ± 0.13 | 0.959 (active)
Cc1cc(C)n(N=Cc2c[nH]c3ccccc23)c(=O)c1C#N | 1.08 ± 0.18 | 0.963 ± 0.099 | 1.02 ± 0.096 | 1.03 ± 0.032 | 1.4 ± 0.24 | 1.6 ± 0.23 | 1.03 (active)
Cc1ccc(C(C)C)c(Oc2ccccc2NC(=O)c2cc(I)cc(I)c2O)c1 | 0.995 ± 0.066 | 0.985 ± 0.082 | 0.924 ± 0.071 | 0.915 ± 0.035 | 1.44 ± 0.092 | 1.27 ± 0.25 | 1 (active)
COc1ccc(C(=O)CSc2nnc(NC(=O)C3CC(=O)N(c4cccc(OC)c4)C3)s2)cc1 (centres undefined) | 1.15 ± 0.066 | 1.11 ± 0.11 | 1.23 ± 0.13 | 0.528 ± 0.026 | 0.758 ± 0.059 | 0.708 ± 0.23 | 1.01 (active)
CC1CCc2c(oc3ccc(NS(=O)(=O)c4ccc(F)cc4)cc23)C1 (centres undefined) | 0.607 ± 0.1 | 0.626 ± 0.075 | 0.918 ± 0.032 | 0.853 ± 0.035 | 0.643 ± 0.11 | 1.76 ± 0.23 | 0.144 (inactive)
Cc1ccc(-c2ncc(Cl)cc2-c2ccc(S(C)(=O)=O)cc2)cn1 | 1.03 ± 0.17 | 1.15 ± 0.33 | 0.973 ± 0.054 | 1.05 ± 0.038 | 1.29 ± 0.4 | 1.37 ± 0.1 | 1 (active)
CCOc1ccc(Nc2oc(-c3ccc(COc4ccc(C)cc4)o3)nc2C#N)cc1 | 1.03 ± 0.082 | 0.717 ± 0.089 | 1.04 ± 0.099 | 0.998 ± 0.035 | 1.41 ± 0.24 | 1.67 ± 0.41 | 0.832 (active)
O=C(CSc1nnc(COc2ccc(Cl)cc2)o1)N1CCCc2ccccc21 | 0.883 ± 0.044 | 1.12 ± 0.11 | 0.853 ± 0.086 | 0.885 ± 0.044 | 0.823 ± 0.05 | 0.866 ± 0.29 | 1.01 (active)
Cc1ccc(S(=O)(=O)Nc2ccccc2-c2nc3ccccc3o2)cc1 | 2.45 ± 0.19 | 1.24 ± 0.081 | 1.45 ± 0.051 | 0.323 ± 0.033 | 1.09 ± 0.048 | 1.21 ± 0.08 | 0.713 (active)

Reference: the supplement of paper PMC10646978
